Assay outcomes from PubChem BioAssay.
SMN2 splice enh: qHTS Assay for Enhancers of SMN2 Splice Variant Expression; HEK293 SMN2-luciferase splicing reporter, luminescence, 30-36 h; Potency, µM (series often up to 46.1 µM), for inactives: top-dose activity change, positive = activation, usual class: activators; 210,000 tested, 2.8% active; also: % of control where 0% means no effect; nearly all actives have a fitted effect of over 55% in size
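HEK293 cells carry an SMN2 minigene-luciferase reporter in which exon 7 inclusion puts luciferase in frame. Cells were seeded at 2000 cells/well, attached for 10-12 hours, then exposed to compounds for 30-36 hours at 37C before ONE-Glo luminescence.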
ELG1 genotox: qHTS screen for small molecules that induce genotoxicity in human embryonic kidney (HEK293T) cells expressing luciferase-tagged ELG1; HEK293T ELG1-luciferase reporter, luminescence, 16 h; Potency, µM (highest dose often 46 µM), for the others: at the highest dose activity change, positive = activation, usual class: activators; 330,000 tested, 1.3% active; also: % of control where 0% means no effect; nearly all actives have a fitted effect of over 60% in size
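HEK293T cells expressing luciferase-tagged ELG1 were treated with compound or DMSO for 16 hr at 37°C. Luciferase activity was then read after 30 min with ONE-Glo at room temperature; rising signal flags genetic stress.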
FLuc modulator: qHTS profiling assay for firefly luciferase inhibitor/activator using purifed enzyme and Km concentrations of substrates (counterscreen for miR-21 project) | Luciferin 4-monooxygenase (Photinus pyralis), P08659 | purified FLuc, Km substrates, luminescence inhibition | Potency, µM (highest dose often 57.5 µM), for inactives: at the highest dose activity change, negative = inhibition, actives largely listed as inhibitors | 360,000 tested, 6.9% active | AID 588342, 2011;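 also: plate controls were vehicle for no effect and reference inhibitor for full effect; nearly all actives have a fitted effect of over 55% in size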
Target sequence (P08659 whole entry, looked up): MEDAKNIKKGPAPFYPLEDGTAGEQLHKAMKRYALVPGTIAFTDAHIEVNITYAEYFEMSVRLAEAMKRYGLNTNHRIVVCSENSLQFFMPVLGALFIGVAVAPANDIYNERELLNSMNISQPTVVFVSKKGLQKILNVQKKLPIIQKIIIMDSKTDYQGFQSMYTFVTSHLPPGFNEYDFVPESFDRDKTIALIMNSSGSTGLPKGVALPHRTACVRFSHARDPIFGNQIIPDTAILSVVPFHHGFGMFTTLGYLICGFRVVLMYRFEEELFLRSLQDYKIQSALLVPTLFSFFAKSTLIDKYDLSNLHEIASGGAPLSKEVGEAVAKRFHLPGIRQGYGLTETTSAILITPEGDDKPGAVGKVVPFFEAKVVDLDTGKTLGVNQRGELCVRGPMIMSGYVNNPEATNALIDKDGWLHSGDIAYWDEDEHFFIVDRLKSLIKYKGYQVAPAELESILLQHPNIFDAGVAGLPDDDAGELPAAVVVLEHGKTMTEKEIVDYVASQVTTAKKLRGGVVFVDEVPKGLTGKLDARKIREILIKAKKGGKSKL
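Purified P. pyralis luciferase, 10 nM final, with Km-level 10 uM D-luciferin and 10 uM ATP in 50 mM Tris acetate pH 7.5, 10 mM Mg acetate, 0.01% Tween-20, 0.05% BSA; 6-point qHTS titration about 60 µM downward; luminescence read.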
Rab9 prom act: qHTS Assay for Rab9 Promoter Activators; Huh7 Rab9 promoter-luciferase reporter, luminescence, 24 h; Potency, µM (doses to about 9.22 µM), without a hit: at the highest dose activation, negative = inhibition, hits mostly activators; 320,000 tested, 2.8% active; also: % of control where 0% means no effect; nearly all actives have a fitted effect of over 60% in size
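Steps: seed 1500 Huh7 Rab9-luc cells per well, rest 2 h at 37 °C; add compound in DMSO; incubate 24 h; add luciferase reagent, 10 min ambient; read luminescence.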
ELG1 repair inh: qHTS screen for small molecules that inhibit ELG1-dependent DNA repair in human embryonic kidney (HEK293T) cells expressing luciferase-tagged ELG1 | HEK293T ELG1-luciferase reporter, luminescence, 16 h; DNA damage induced by 5-fluorouridine | Potency, µM (doses to about 46.1 µM), for the others: at the highest dose activity change, negative = inhibition, hits mostly inhibitors | 330,000 tested, 2.3% active; also: % is scaled to controls: 0 for no effect and ±100 for the full control effect; nearly all actives have a fitted effect of over 55% in size
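Cells (2,000 per well) received 5-fluorouridine plus test compound or DMSO and were incubated 16 hr at 37 °C, 5% CO2. Luciferase activity was read by luminescence 30 min after ONE-Glo addition; signal suppression marked inhibition of damage-induced ELG1 function.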
NPC1 prom act: qHTS Assay for NPC1 Promoter Activators; Huh7 NPC1 promoter luciferase reporter, 24 h; Potency, µM (titrated, usually from 9.22 µM), without a hit: at the top dose activation, hits mostly activators; 320,000 tested, 2.4% active; AID 485313, 2010; also: % of control where 0% means no effect; nearly all actives have a fitted effect of over 60% in size
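Readout is luciferase luminescence, reflecting NPC1 promoter activation in stably transfected Huh7 cells after 24 h compound exposure at 37 °C in reduced-serum medium with 10% FBS.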
An asterisk follows results filed as active; ? = inconclusive; / = no result given. The list is not random: actives were taken first. Their share in the collection is about 9.3%. Calls follow the shape of the dose curve; as a rule, active = well fitted curve in the direction sought with a large enough effect; inconclusive = small, poorly fitted or top-dose-only effect, or another doubt; inactive = no such curve, though single readings can be large; an effect the other way counts as inactive or inconclusive. Potency is read from the fitted curve at half-maximal effect.

SMILES | SMN2 splice enh | ELG1 genotox | FLuc modulator | Rab9 prom act | ELG1 repair inh | NPC1 prom act
CC(C(=O)Nc1ccccn1)N1C(=O)c2ccccc2S1(=O)=O (configuration not stated) | / | 3% | 6% | 2% | -5% | 1%
CC(=O)N/N=C/c1c(C)[nH]n(-c2ccccc2)c1=O | -23% | -3% | -3% | 5% | -4% | -2%
CCOC(=O)CNC(=O)c1ccc(OCC(F)(F)F)cc1 | 13µM* | 11% | ? | 2µM* | ? | ?
COc1cccc(C(=O)O/N=C(\N)Cc2ccc(Cl)cc2)c1 | -4% | -2% | ? | -3% | 1% | 1%
Cc1cc(C)cc(NC(=S)Nc2cccc3ccccc23)c1 | / | ? | 21µM* | 2.5µM* | ? | 2.5µM*
CCOC(=O)c1oc2ccc(S(=O)(=O)n3nc(-c4ccc(Br)cc4)cc3N)cc2c1C | 4% | / | 1% | / | / | /
CCOC(=O)C1=C(COC(=O)C2CC(=O)N(c3ccc(CC)cc3)C2)NC(=O)NC1C (configuration not stated) | / | -3% | 4% | -1% | 7% | -6%
Cc1ccc2nc3ccc(N4CCCC4)nn3c(=O)c2c1 | 16µM* | ? | 11µM* | 1.6µM* | ? | 2.2µM*
COC(=O)CC1C(=O)NC2CCCCC2N1C(=O)CCl (configuration not stated) | / | 0% | 1% | -9% | ? | -9%
Cc1cc(C)nc(/N=c2/ssnc2Cl)c1 | -9% | -8% | -1% | 13% | ? | 1%
CC(=O)Nc1ccc(S(=O)(=O)NCc2cn3ccsc3n2)cc1 | 5% | 1% | -1% | -5% | 24% | -2%
CCCC(C(=O)NCCC(C)C)N(Cc1ccccc1Cl)C(=O)c1snc(C(N)=O)c1N (configuration not stated) | / | -4% | 2% | 14% | ? | -4%
COc1ccc(/C=C/C(=O)NC(=S)N2CCN(C)CC2)cc1 | 2% | 12% | ? | -1% | ? | -2%
Cc1ccc(-c2nc(CCNC(=O)c3ccc(C)c(C)c3)cs2)cc1 | / | / | 24µM* | / | / | /
COc1ccc(/C=C/C(=O)C2C(=O)C=C(C)OC2=O)cc1O (configuration not stated) | 12% | ? | 6µM* | 18% | ? | ?
O=C(NCCNC(=O)c1ccccc1Br)c1ccccc1Br | / | -4% | 1% | 1% | -3% | -7%
COC(=O)c1ccc(/C=C(\C#N)c2nc3ccccc3s2)cc1 | -2% | 7% | ? | 6% | ? | 6%
Cc1cccc(CCNC(=O)c2ccc3c(c2)nc2n3CCOC2)c1 | / | / | 15µM* | / | / | /
CC(=O)OC[C@H]1O[C@@H](n2ncc(=O)[nH]c2=O)[C@H](OC(C)=O)[C@@H]1OC(C)=O | 10µM* | -13% | -2% | 1% | ? | -5%
Cn1c(CSCc2ccc(F)cc2)nnc1SCC(=O)Nc1nccs1 | -45% | -7% | 1% | 5% | 16µM* | -1%
Cc1ccc(-c2nc(CSCC(=O)N3CCN(c4ccccn4)CC3)c(C)o2)cc1 | -95% | -8% | 6% | 0% | 10µM* | 0%
Cc1c(C(=O)Nc2ccc(F)cc2F)sc2nc3n(c(=O)c12)N=C(c1ccccc1)CS3 | / | / | 3% | / | / | /
COc1cccc([C@@H]2Oc3ccc(Br)cc3C[C@H]2OC(=O)Nc2ccc(OC(F)F)cc2)c1 | 0% | / | / | / | / | /
Cc1cc(/C=C(\C#N)C(=O)NCC2CCCO2)c(C)n1-c1ccc(Cl)cc1 (configuration not stated) | / | 1% | 4.3µM* | 3.5µM* | ? | ?
Cc1ccc(C(=O)NCC(=O)OCC(=O)NCCNC(=O)COC(=O)CNC(=O)c2ccc(C)cc2)cc1 | / | 3% | 8% | 0% | 0% | -5%
SMILES | SMN2 splice enh | ELG1 genotox | FLuc modulator | Rab9 prom act | ELG1 repair inh | NPC1 prom act
Cc1ccc(N2Cc3ccccc3C2=O)cc1 | / | 1.6µM* | 1.9µM* | 0.5µM* | ? | 0.45µM*
O=C(Nc1cccnc1)Nc1ccc(F)c(Cl)c1 | / | -8% | 24µM* | 12% | 6% | 12%
c1cn2cc(-c3ccc4c(c3)OCO4)nc2s1 | 13µM* | ? | 1.9µM* | 0.63µM* | ? | 0.45µM*
Cc1ccc(-c2nn(-c3ccccc3)cc2CO)cc1 | / | ? | 15µM* | ? | ? | ?
CCCn1nnc(NC(=O)c2ccc(Cl)cc2Cl)n1 | 88% | 9.2µM* | 19µM* | 3.2µM* | ? | 3.2µM*
COc1cc(C(=O)Nc2cccc(-c3nnc(-c4ccco4)o3)c2)ccc1OC(C)=O | 0% | -6% | 15µM* | -1% | ? | 0%
CCOC(=O)N1CCN(C(=O)CSc2nnc(-c3ccc(C)c(C)c3)o2)CC1 | -7% | 1% | ? | 5% | ? | 0%
CCCn1c(N)c(C(=O)COC(=O)CCNS(=O)(=O)c2ccccc2F)c(=O)[nH]c1=O | / | -7% | 4% | -4% | 1% | -2%
Cc1cc(NC2CCCC2)n2ncc(-c3ccccc3)c2n1 | / | 0.16µM* | 0.21µM* | ? | ? | ?
Cc1ccccc1C(=O)Nc1sc2c(c1C(=O)O)CCC2 | 5% | -5% | 19µM* | -13% | -11% | -1%
COc1cc(/C=N/NC(=S)NC2CC3C=CC2C3)cc(OC)c1OC (configuration not stated) | / | 0% | -10% | 1% | 18µM* | -4%
COc1ccc(-c2nc(CSc3nnc(C)n4c3cc3oc(C)cc34)c(C)o2)cc1OC | / | / | 2% | / | / | /
NC(=O)c1cn(-c2ccccc2)nc1-c1cccnc1 | 10% | -5% | -3% | -3% | 2% | 3%
O=C(CCCN1C(=O)/C(=C\c2ccccc2)SC1=S)Nc1ccc(C(=O)O)cc1 | / | -2% | 17µM* | -4% | -14% | -6%
COc1ccc(NC(=O)Nc2c[nH]c(=O)[nH]c2=O)cc1OC | / | 0% | 6% | -1% | 5% | -2%
Cc1cc(C)c(NC(=O)CN(C)S(=O)(=O)c2ccc3c(c2)c(=O)n(C)c(=O)n3C)c(C)c1 | -3% | / | 0% | / | / | /
